Type in all cases: functional
The subject of experiment [1] is Plasmodium falciparum. The experiment can be described thus: GSK_TCMDC: Inhibition of Plasmodium falciparum 3D7 in whole red blood cells, using parasite LDH activity as an index of growth. Test compounds present at 2uM.
Experiment [2] relates to Plasmodium falciparum. The experiment is described as follows: GSK_TCMDC: Inhibition of Plasmodium falciparum Dd2 in whole red blood cells, using parasite LDH activity as an index of growth. Test compounds present at 2uM.
The test system of the next experiment is HepG2. The experiment can be described thus: GSK_TCMDC: Percent inhibition of human HepG2 cell line. Test compounds present at 10uM.

Turning to `COc1ccc(-c2nc(NC(=O)CS(=O)(=O)c3ccc(OC)cc3)sc2C)cc1`, the Inhibition in the experiment with Plasmodium falciparum [1] came out at 95%; in the experiment on Plasmodium falciparum [2], 89%; in the experiment on HepG2 it was 6%.
The corresponding values for `Cc1ccc(-c2nn3c(O)c4c(nc3c2C)CCCC4)cc1` are 97%, 87% and 16%.
The corresponding values for `COc1cccc(C(=O)NCc2nnc(S)n2-c2ccc(Cl)c(Cl)c2)c1` are 100%, 100% and 0%.
For the compound `Nc1nc(N)c2cc(CNc3ccc(Cl)c(Cl)c3)ccc2n1`, the Inhibition in the experiment with Plasmodium falciparum [1] is 93%; in the experiment with Plasmodium falciparum [2], 55%; in the experiment on HepG2, 62%.
For the compound `CC(C)NC(=O)c1cccc(-c2cccc(OCCN3CCSCC3c3ccccc3)c2)c1` (stereo unspecified), the Inhibition in the experiment with Plasmodium falciparum [1] is 89%; in the experiment on Plasmodium falciparum [2] it was 45%; with HepG2, 24%.
Turning to `Oc1ccccc1CN(CCCN(Cc1ccccn1)Cc1ccccc1O)Cc1ccccn1`, the Inhibition in the experiment with Plasmodium falciparum [1] is given as 92%; with Plasmodium falciparum [2] it was 92%; with HepG2, 64%.
As for `CC1c2cccc(O)c2CCN1CCc1ccc(Cl)c(Cl)c1.Cl` (stereo unspecified), the Inhibition with Plasmodium falciparum [1] worked out at 100%; in the experiment on Plasmodium falciparum [2], 99%; in the experiment on HepG2, 18%.
`CC(C)NCc1cccc(-c2cccc(-c3nc4ccccc4[nH]3)c2)c1.O=C(O)C(F)(F)F`: the values for the Inhibition in the experiment on Plasmodium falciparum [1], with Plasmodium falciparum [2] and with HepG2 were 100%, 22% and 11%, respectively.
For the compound `Cc1cc2c(/C=C/C(=O)NC3CCC(CCN4CCc5ccc(C#N)cc5CC4)CC3)cccc2[nH]1.Cl` (stereo unspecified), the Inhibition in the experiment with Plasmodium falciparum [1] was 95%; in the experiment with Plasmodium falciparum [2], 39%; with HepG2 it was 16%.
The like results for `Fc1ccc2[nH]c(-c3ccc(-c4ccc(CN5CCN(c6cnccn6)CC5)cc4)s3)nc2c1.O=C(O)C(F)(F)F` were, in that order, 99%, 98% and 45%.
`CCNCc1ccc(-c2cc3ncnc(Nc4ccc(OCc5cccc(F)c5)c(Cl)c4)c3s2)[nH]1`: the Inhibition in the experiment with Plasmodium falciparum [1] was 100%; with Plasmodium falciparum [2], 74%; in the experiment on HepG2, 22%.
Take `CN(C)CCOc1cccc(NC(=O)Nc2ccc(-c3ccccc3)cc2)c1.O=C(O)C(F)(F)F`: the Inhibition is on record as 90% in the experiment with Plasmodium falciparum [1], 16% in the experiment on Plasmodium falciparum [2] and 11% in the experiment on HepG2.

The term Inhibition denotes the change of the read-out against control, counted positive when it falls. Read a low Inhibition as a weak effect.

The values are drawn from ChEMBL document CHEMBL1157539, “Thousands of chemical starting points for antimalarial lead identification” (Nature, 2010).
